# Data from PubChem BioAssay AID588405 (Sanford-Burnham Center for Chemical Genomics, 2011).
# Out of some 360,000 compounds screened, about 6,200 (1.7%) were called active. The sample holds actives, similar compounds and a random draw of the others, so the mix is not that of the screen.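 How the source made its calls: active means inhibition of at least 50% at 20 µM; inactive means the rest.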
# Assay: inhibition of PEG-3 promoter activity – cell-based, HeLa, luciferase luminescence, primary screen (AID 588405)
# Conditions: HeLa PEG-Prom luciferase reporter, overnight, at 20 µM, hits give high values
row,Compound,inhibition
1,COc1ccc(CCn2ccc(O)c(Cc3ccc(Cl)cc3Cl)c2=O)cc1OC,6.97% (inactive)
2,CC(C)CC(N=C1NC(C)(C)Cc2ccccc21)C(=O)O (stereo not given),0.64% (inactive)
3,O=S1(=O)C[C@@H](N2CCN(CCO)CC2)[C@H](COCc2ccccc2)N1,-0.57% (inactive)
4,CN(O)C(=S)c1ccccc1,92.1% (active)
5,Cc1csc2ncc(C(=O)N(Cc3ccccc3)c3ccccn3)c(=O)n12,81.4% (active)
6,COc1ccc(CN(C)C(=O)c2cc(-c3ccc(C)cc3C)nc3ccccc23)c(OC)c1OC,75.3% (active)
7,COc1ccc(Nc2nc(-c3cccnc3)nc3ccccc23)cn1,53.5% (active)
8,O=C(NC(Cc1ccccc1)C(=O)N1CCCC1C(=O)O)c1ccccc1 (stereo not given),11.6% (inactive)
9,CCCc1cc(=O)[nH]c(SCC(=O)c2c(N)n(CC(C)C)c(=O)n(C)c2=O)n1,54.7% (active)
10,Cc1ccc(S(=O)Cc2ccc(C(=O)N3CCN(C4CCCCC4)CC3)o2)cc1 (stereo not given),24.1% (inactive)
11,CCC(C)(C)c1ccc(Oc2ccc(NC(=O)COC(=O)C3=COCCO3)cc2)cc1,11.8% (inactive)
12,CN1CCN(CCCNC(=O)c2ccc(/C=C3\Oc4ccccc4N(Cc4ccc(Cl)cc4)C3=O)cc2)CC1,109% (active)
13,COC(=O)c1ccccc1N=NNc1ccc([N+](=O)[O-])cc1,-132% (inactive)
14,Cc1ccc(NC(=O)Nc2cc(-c3ccccc3)nn2C)cc1Cl,4.66% (inactive)
15,CN1CCN(c2ccc(NC(=O)c3ccc4c(c3)[nH]c(=O)n4Cc3ccc(F)cc3)cc2)CC1,24.3% (inactive)
16,Cc1nnsc1S(=O)(=O)Cc1ccccc1Cl,14.5% (inactive)
17,CCCC(O)(c1ccc(OC)cc1)C(CN(C)C)c1ccccc1 (stereo not given),7.67% (inactive)
18,Cc1cc(C)n2nc(C(=O)OC(C)C(=O)c3cc(C)c(C)cc3C)nc2n1 (stereo not given),-10.9% (inactive)
19,COC(=O)CC1=NN(c2ccccc2)C(=O)C1,5.53% (inactive)
20,COc1ccc(NC(=O)N(C)C[C@@H]2OCc3cn(nn3)CCCC(=O)N([C@H](C)CO)C[C@H]2C)c(OC)c1,-5.47% (inactive)
21,CCCNC(=O)c1cc(C2CCCCN2C(=O)OC)on1 (stereo not given),8.59% (inactive)
22,S=C(c1ccc(-c2ccccc2)o1)N1CCCCC1,-230% (inactive)

row,Compound,inhibition
1,CCCNC(=O)c1cc(C2CCCCN2S(=O)(=O)c2ccc(C#N)cc2)on1 (stereo not given),-6.28% (inactive)
2,Cc1noc(C)c1COC(=O)Cn1c(C)nc2ccccc21,8.44% (inactive)
3,CCCCN(C=O)c1c(CC)nc2c(OCCC3CCCCC3)cccn12,18.3% (inactive)
4,CCc1cccc(C)c1NC(=S)N(CCCN1CCN(C)CC1)Cc1cccs1,12% (inactive)
5,Cc1nc2ccccc2c2oc(C(=O)NCCCN3CCC(C)CC3)cc12,-9.23% (inactive)
6,O=C1/C(=C\c2ccc([N+](=O)[O-])cc2)CS(=O)(=O)C/C1=C/c1ccc([N+](=O)[O-])cc1,100% (active)
7,Cc1ccc(F)c(S(=O)(=O)NC(=O)C2(C)CCN2C(=O)CCc2cccs2)c1 (stereo not given),-1.22% (inactive)
8,O=C(NCc1cccnc1)c1cc(C2CCCN(C(=O)C3CCCCC3)C2)on1 (stereo not given),3.87% (inactive)
9,O=S1(=O)CC(N2CCC(Cc3ccccc3)CC2)CN1Cc1ccccc1 (stereo not given),-15.6% (inactive)
10,COc1ccc(Cl)cc1C=CC=Nc1ccc(S(N)(=O)=O)cc1,7.02% (inactive)
11,COc1ccc(NC(=O)C2Cc3c(-c4ccc(Cl)cc4)ccnc3O2)cc1 (stereo not given),22.6% (inactive)
12,CCOC(=O)c1c(C)oc2cc(Sc3ccccc3)c(O)c(O)c12,-89% (inactive)
13,O=c1oc2ccccc2cc1-c1cn(-c2ccccc2)c(=S)[nH]1,98.7% (active)
14,Cc1cc(=O)oc2cc(OCC(=O)Nc3nnc(C4CC4)s3)ccc12,2.23% (inactive)
15,N#Cc1cccc(NC(=O)COC(=O)c2ccccc2C(=O)c2ccc(Cl)c([N+](=O)[O-])c2)c1,108% (active)
16,COc1ccc(NC(=O)c2cc(=O)[nH]c3ccccc23)cc1S(=O)(=O)N1CCOCC1,-0.23% (inactive)
17,COc1cccc(-c2cc(NC(C)=O)c3ncc(-c4cccc(C(C)=O)c4)n3c2)c1,-9.41% (inactive)
18,CS(=O)(=O)N1CCC(C(=O)N2CCN(c3ccccc3)CC2)CC1,8.23% (inactive)
19,O=[N+]([O-])c1ccccc1/C=C/CN1CCC(O)CC1,10.2% (inactive)
20,CCN(CCN(C)C)C(=O)c1ccc2nc(C)c(N(C)C(=O)CCc3ccccc3)n2c1,-8.8% (inactive)
21,CCCC(=O)N1CCC1(C)C(=O)Nc1ccc(-n2cncn2)cc1 (stereo not given),5.62% (inactive)
22,CC(C)CN(C(=O)COC(=O)c1ccc(Cl)c(N)c1)c1c(N)n(Cc2ccccc2)c(=O)[nH]c1=O,-4.65% (inactive)

row,Compound,inhibition
1,CCOC(=O)N1CCC(NC(=O)c2ccc3nc(N4CCOCC4)sc3c2)CC1,16.9% (inactive)
2,CC1(C(=O)Nc2cccc(Oc3ccccc3)c2)CCN1Cc1ccccc1Cl (stereo not given),18.7% (inactive)
3,COc1ccc(CCCNC(=O)C2Cc3c(-c4cccc(C(N)=O)c4)ccnc3O2)cc1 (stereo not given),14.7% (inactive)
4,Cc1cc2oc(=O)cc(CN(C)Cc3ccccc3)c2cc1Cl,-133% (inactive)
5,Cc1ccc(O)c(/C=N/NC(=O)COc2ccc3c(C)cc(=O)oc3c2)c1,66.5% (active)
6,CC(C)(C)c1nnc2sc(SCC(O)=C(C#N)c3nc4ccccc4[nH]3)nn2c1=O,20.3% (inactive)
7,O=C(NCc1cccnc1)c1cc(C2CCCCN2C(=O)CCc2ccccc2)on1 (stereo not given),-5.2% (inactive)
8,CC(C)Cc1ccc(-c2cc3nc(NCc4cccc(Cl)c4)ccn3n2)cc1,-178% (inactive)
9,O=C(CC1Oc2ccccc2NC1=O)NCCCN1CCN(Cc2ccccc2)CC1 (stereo not given),1.93% (inactive)
10,CN(C(=O)CN1CCN(c2cc(-c3ccc(OCc4ccccc4)cc3)ncn2)CC1)c1ccccc1,-2.84% (inactive)
11,CCCc1nc2c3ccccc3ccn2c1Cc1ccccc1C(F)(F)F,-16% (inactive)
12,COC(=O)Cc1ccc(OC2(C)CCN(Cc3ccc4c(c3)OCCO4)C2)cc1 (stereo not given),-18.6% (inactive)
13,COc1ccc(C(CCN(Cc2ccc(OC)c(OC)c2)C(=O)CCl)c2ccccc2)cc1 (stereo not given),105% (active)
14,CCNC(=O)C1(C)CCCN(C(=O)c2ccc3ccccc3n2)C1 (stereo not given),-7.45% (inactive)
15,CC(C)Nc1ncnc2c1ncn2[C@H]1CN(Cc2ccncc2)C[C@@H](CO)O1,-7.45% (inactive)
16,CC1(C(=O)NS(=O)(=O)c2cccc(OC(F)F)c2)CCN1C(=O)C1CC1 (stereo not given),-2.21% (inactive)
17,CCC1(C)Cc2c(sc3nnn(CC(=O)Nc4ccc(Cl)cc4)c(=O)c23)CO1 (stereo not given),11.2% (inactive)
18,CC1(C)Cc2nc3sc4c(SCC(=O)NC(c5ccccc5)c5ccccc5)ncnc4c3cc2CO1,-23% (inactive)
19,Cc1noc(C)c1COc1ccc(C(=O)NCCOc2ccccc2)cc1,-115% (inactive)
20,CC1(C)CCSC(/C=C/c2ccccc2)=N1,106% (active)
21,O=C(O)c1ccccc1-c1cccc2nncn12,-2.07% (inactive)
22,NC(Cc1ccc(F)cc1)c1csc(Nc2nncc3ccccc23)n1 (stereo not given),103% (active)

row,Compound,inhibition
1,CC1CC(C)(C)n2c(O)c(N=NC(N)=S)c3cccc1c32 (stereo not given),29.2% (inactive)
2,Cc1ccccc1C(CC(=O)c1cccs1)C(C#N)C#N (stereo not given),98.4% (active)
3,O=C(CC[C@H]1O[C@@H](n2ccc(=O)[nH]c2=O)[C@H](O)[C@@H]1O)N[C@H](Cc1ccccc1)C(=O)NCCCN1CCCC1=O,-0.27% (inactive)
4,Cc1nc2c(OCc3ccc(Cl)cc3Cl)cccn2c1N(C)CC1CC1,27.9% (inactive)
5,O=C(CCS(=O)(=O)c1ccccc1)Nc1nc2c(s1)CCCC2,-47.1% (inactive)
6,CCOC(=O)/C(=N\Nc1ccccc1[N+](=O)[O-])c1csc(Nc2ccccc2)n1,20.3% (inactive)
7,COCc1c(C(=O)N/N=C\c2cccnc2)nnn1-c1nonc1N,10.8% (inactive)
8,CCc1ccc(CNC(=O)C2CCN(c3nnc(C)c4c(C)n(-c5ccc(C)cc5)nc34)CC2)cc1,99.3% (active)
9,CCOC(=O)C1=C(CN2CCc3ccccc32)NC(=O)NC1c1ccc(Cl)cc1 (stereo not given),61.5% (active)
10,Cc1ccc(F)c(S(=O)(=O)NC(=O)C2(C)CCN2C(=O)c2ccco2)c1 (stereo not given),-1.32% (inactive)
11,Cc1ccc(CN2CCC(N3CCC(C(=O)NCC4CCCO4)CC3)CC2)o1 (stereo not given),-0.4% (inactive)
12,COC(=O)c1ccc(/C=C2/C(=O)Oc3ccccc32)cc1,11.1% (inactive)
13,CC1CN(S(=O)(=O)c2ccc(C(=O)Nc3sccc3C(N)=O)cc2)CC(C)O1 (stereo not given),32.5% (inactive)
14,COc1ccc(OC)c(NC(=O)C2(C)CCN2C(=O)Cc2ccccc2)c1 (stereo not given),0.38% (inactive)
15,Clc1ccc2nc(-c3ccccc3)nc(C(Cl)Cl)c2c1,107% (active)
16,CCCN(c1ccc(C)cc1)c1nc(=O)c2cccnc2s1,8.6% (inactive)
17,O=C(NCC1CCCO1)c1cc2c([nH]c3ccccc32)c(-c2ccc(F)cc2)n1 (stereo not given),61.3% (active)
18,CCc1ccc(/C=N/NC(=O)c2ccc(OC3CCCC3)cc2)s1,14.5% (inactive)
19,O=C(/C=C/c1ccc(F)cc1)NC(=S)NNC(=O)c1cccnc1,8.82% (inactive)
